Laboratory results from PubChem BioAssay AID1159580 (chemical genetic matrix, 2015).
Out of some 5,500 compounds screened, about 2,000 (36%) were called active. Roughly 18% stayed inconclusive and do not appear here. No stated cut-off is given here; in the data, active means normalized growth mostly below about 0.91 (no sharp cut-off); inconclusive means no clear call, values can overlap the other calls; inactive means mostly above about 0.92. The list shows a part of the results.

Experiment: chemical genetic growth profiling, strain panel (AID 1159580);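 further: tested at 20 µM; growth read once vehicle control cultures reached saturation at 30 °C; 1 = growth at the plate median or of vehicle wells; lower values mean less growth of the strain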
Settings: S. cerevisiae deletion strains, growth OD

Measured: normalized growth

O=C1CC(c2ccc(O)c(O)c2)Oc2cc(O)cc(O)c21 (stereo unspecified)
inactive: locus YAL021C, strain ccr4, hits give low values 0.989 | locus YAL026C, strain drs2, hits give low values 1 | locus YAL030W, strain snc1, hits give low values 0.994 | locus YBL061C, strain skt5, hits give low values 0.984 | locus YBR009C, strain hhf1, hits give low values 1.01 | locus YBR023C, strain chs3, hits give low values 0.987 | locus YBR171W, strain sec66, hits give low values 0.993 | locus YBR231C, strain swc5, hits give low values 0.958 | locus YBR279W, strain paf1, hits give low values 1.01 | locus YCL011C, strain gbp2, hits give low values 1 | locus YCL016C, strain dcc1, hits give low values 1.01 | locus YCL061C, strain MRC1, hits give low values 0.989 | locus YCL069W, strain vba3, hits give low values 1.01 | locus YCR088W, strain abp1, hits give low values 0.999 | locus YDL005C, strain med2, hits give low values 0.977 | locus YDL040C, strain nat1, hits give low values 1.01 | locus YDR001C, strain nth1, hits give low values 1.01 | locus YDR069C, strain doa4, hits give low values 0.958 | locus YDR137W, strain rgp1, hits give low values 0.995 | locus YDR159W, strain sac3, hits give low values 0.995 | locus YDR195W, strain ref2 0.983 | locus YDR297W, strain sur2, hits give low values 1.01 | locus YDR334W, strain swr1, hits give low values 1.01 | locus YDR335W, strain msn5, hits give low values 0.994 | locus YDR392W, strain spt3, hits give low values 0.967 | locus YEL003W, strain gim4, hits give low values 0.994 | locus YEL037C, strain rad23, hits give low values 0.986 | locus YEL061C, strain CIN8 (second series), hits give low values 1.01 | locus YER015W, strain faa2, hits give low values 0.996 | locus YER016W, strain bim1, hits give low values 0.992 | locus YER111C, strain swi4, hits give low values 0.99 | locus YER155C, strain BEM2 (second series), hits give low values 0.984 | locus YFR010W, strain ubp6, hits give low values 0.97 | locus YGL167C, strain pmr1, hits give low values 0.991 | locus YGL173C, strain kem1, hits give low values 0.987 | locus YGL227W, strain vid30, hits give low values 1 | locus YGL240W, strain doc1, hits give low values 1.02 | locus YGL253W, strain hxk2, hits give low values 1.01 | locus YHR013C, strain ard1, hits give low values 0.974 | locus YHR027C, strain rpn1, hits give low values 1.01 | locus YHR142W, strain chs7, hits give low values 0.969 | locus YJL092W, strain hpr5, hits give low values 1 | locus YJL095W, strain BCK1 (second series), hits give low values 1 | locus YJL115W, strain asf1, hits give low values 1 | locus YJL129C, strain trk1, hits give low values 0.999 | locus YJL154C, strain vps35, hits give low values 1.02 | locus YJL164C, strain tpk1, hits give low values 0.973 | locus YJL166W, strain qcr8, hits give low values 1.01 | locus YKL160W, strain elf1, hits give low values 0.975 | locus YKR026C, strain gcn3, hits give low values 1.02 | locus YKR091W, strain srl3, hits give low values 0.994 | locus YLL001W, strain dnm1, hits give low values 0.992 | locus YLL026W, hits give low values 1 | locus YLL041C, strain sdh2, hits give low values 0.997 | locus YLR027C, strain aat2, hits give low values 1.01 | locus YLR221C, strain rsa3, hits give low values 0.998 | locus YLR258W, strain gsy2, hits give low values 0.992 | locus YLR262C, strain YPT6 (second series), hits give low values 1.01 | locus YLR320W, strain mms22, hits give low values 0.98 | locus YLR342W, strain FKS1, hits give low values 0.993 | locus YLR357W, strain rsc2, hits give low values 0.966 | locus YLR370C, strain arc18, hits give low values 1.01 | locus YLR384C, strain iki3, hits give low values 1.01 | locus YML120C, strain ndi1, hits give low values 1 | locus YMR058W, strain fet3, hits give low values 0.969 | locus YMR125W, strain sto1, hits give low values 0.995 | locus YMR129W, hits give low values 1 | locus YMR205C, strain PFK2, hits give low values 1 | locus YMR231W, strain pep5, hits give low values 0.996 | locus YNL071W, strain lat1, hits give low values 0.998 | locus YNL209W, strain ssb2, hits give low values 1 | locus YNL248C, strain rpa49, hits give low values 0.989 | locus YNL322C, strain KRE1 (second series), hits give low values 0.997 | locus YNR049C, strain mso1, hits give low values 1 | locus YOR001W, strain rrp6, hits give low values 0.997 | locus YOR070C, strain gyp1, hits give low values 0.992 | locus YOR080W, strain dia2, hits give low values 0.984 | locus YOR083W, strain WHI5, hits give low values 0.951 | locus YOR106W, strain vam3, hits give low values 0.984 | locus YOR265W, strain rbl2, hits give low values 1 | locus YOR270C, strain vph1, hits give low values 1.08 | locus YOR290C, strain snf2, hits give low values 0.995 | locus YPL051W, strain arl3, hits give low values 0.975 | locus YPL078C, strain atp4, hits give low values 0.991 | locus YPL106C, strain sse1, hits give low values 0.993 | locus YPL240C, strain hsp82, hits give low values 1.01
